Screening results: PubChem BioAssay, National Center for Advancing Translational Sciences (NCATS)
Most compounds without a hit are left out; they make up all but 2.8% or so of the library.
IP6K1 inhibitor – Primary qHTS assay for small molecule inhibitors of Inositol hexaphosphate kinase 1 (IP6K1) | IP6K1 kinase, ADP-Glo luminescence, 2 h; active compounds read low | activity change, % (series mostly up to about 58 µM) | actives 0.81% (n = 140,000); in the data active = activity change below about -25%
Target sequence (Q92551 whole entry, looked up): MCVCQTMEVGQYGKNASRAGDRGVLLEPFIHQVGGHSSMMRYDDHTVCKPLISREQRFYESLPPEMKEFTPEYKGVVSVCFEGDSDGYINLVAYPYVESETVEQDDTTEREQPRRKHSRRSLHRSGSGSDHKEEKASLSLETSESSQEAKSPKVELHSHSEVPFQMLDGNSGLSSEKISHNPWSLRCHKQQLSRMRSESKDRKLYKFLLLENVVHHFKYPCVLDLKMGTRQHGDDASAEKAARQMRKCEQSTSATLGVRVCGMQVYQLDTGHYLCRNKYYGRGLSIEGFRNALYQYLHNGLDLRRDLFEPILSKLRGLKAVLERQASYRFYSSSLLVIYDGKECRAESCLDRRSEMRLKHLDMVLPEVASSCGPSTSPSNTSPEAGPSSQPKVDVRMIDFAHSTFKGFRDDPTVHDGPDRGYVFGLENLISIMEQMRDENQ
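ADP-Glo luminescence measures ADP made by human IP6K1 during a 2 h RT reaction with ATP/IP6 (mix at 1.3 mM/130 uM); top library doses 57.5 and 19.1 uM final.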
KDM5B inhibitor – Primary screen for KDM5B Histone Demethylases FDH-coupled qHTS; Potency, µM (titrated, usually from 57.7 µM), usual class: inhibitors; actives 2.6% (n = 220,000); Lysine-specific demethylase 5B (Homo sapiens), Q9UGL1; KDM5B demethylase, FDH-coupled NADH fluorescence (FDH is formaldehyde dehydrogenase); note: nearly all actives have a fitted effect of over 70% in size
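KDM5BΔAP (200 nM final) in 50 mM HEPES pH 7.5, 0.01% Tween-20 was preincubated 10 min at RT with compound over a concentration range. Substrate mix (H3K4me3 12.5 µM, α-KG 25 µM, Fe²⁺, ascorbate, NAD⁺, FDH) was added, and NADH fluorescence change over 30 min gave dose-response curves.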
Hits are given with their value; i = inactive; ? = inconclusive; nt = no result given.

SMILES | IP6K1 inhibitor | KDM5B inhibitor
C=C1C(=O)O[C@@H]2/C=C(\CO)CC/C=C(/C=O)C[C@@H](O)[C@@H]12 | i | nt
CC(C)Oc1ccc(CNC(=O)c2nnn3cc(-c4ccccc4)[nH]c(=O)c23)cc1 | i | ?
O=C(OC1CCCCC1=O)c1ccc(Br)cc1 (stereo not drawn) | nt | i
Nc1[nH]n(-c2ccccc2)c(=O)c1N=Nc1ccccc1 | nt | i
O=C(NCc1ccccn1)c1nc(-c2cccnc2)c2ccccn12 | i | i
COc1ccc(-c2cnc(Nc3ccccc3)c3c2CCO3)cn1 | i | 39.8µM
NS(=O)(=O)c1ccc(N/N=C/c2ccco2)c([N+](=O)[O-])c1 | nt | i
COc1ccc(-c2cc(-c3ccc([S+](C)(=O)[O-])cc3)cn3cncc23)cc1 | i | i
Nc1ccc(O)c(C(=O)O)c1 | i | nt
C[S+](=O)([O-])c1cccc(-c2cnc3[nH]cc(CC(N)=O)c3c2)c1 | i | i
Cc1noc(-c2cccs2)c1C(=O)NC(C)CCc1ccccc1 (stereo not drawn) | i | 28µM
CC(C)C(=O)Nc1ccc(C2(C(=O)N3CCN(c4ccccc4)CC3)CCCCC2)cc1 | i | i
COc1cc(SC)ccc1C(=O)Nc1ccc(S(=O)(=O)Nc2nccc(C)n2)cc1 | i | i
CC(=O)Oc1c(-c2ccc(NC(=O)c3ccco3)cc2)c(C2CC2)nn1-c1cccc(C)c1 | i | 32µM
O=C1Nc2ccccc2CC12CCN(Cc1cccc3ccccc13)C2 (stereo not drawn) | i | ?
N#Cc1cccc(CN2CC[C@H](c3nnc(-c4ccco4)o3)C2)c1 | i | i
CC(C)(C)c1ccc(C(=O)Nc2nc3c(s2)C[C@@H]2[C@](C)(CO)[C@H](O)CC[C@@]2(C)[C@@H]3CC(=O)NC2CC2)cc1 | i | ?
N#CC1CCN(C(=O)c2nc(-c3cccc(C(F)(F)F)c3)c3cnccn23)CC1 | i | 25µM
COc1cccc(C(=O)NCC(=O)O)c1 | nt | i
O=C(N1CCN(c2ccccn2)CC1)C1(c2ccc(Cl)cc2)CCOCC1 | i | 79µM
COCCNC(=O)c1nc(-c2cccnc2)c2cnccn12 | i | i
O=C(Cn1nc2c(cc1=O)CCCCC2)N[C@@H](C(=O)O)c1ccccc1 | i | i
COc1ccc2c(=O)c(-c3ccccc3OC)c(C)oc2c1 | nt | i
CC1=C[C@@H](CNC(=O)C2CCCCC2)[C@H](C(C)C)C[C@H]1CC(=O)N1CCN(c2ccccn2)CC1 | i | 35.5µM
CN(Cc1ccc(F)cc1)C(=O)c1ccccc1Cl | i | i
SMILES | IP6K1 inhibitor | KDM5B inhibitor
CC(C)S(=O)(=O)c1ncc(CN(C)Cc2ccsc2)n1CCc1ccccc1 | i | i
O=C(Nc1cccc(-n2cccn2)c1)C1CCCN1S(=O)(=O)c1cccs1 (stereo not drawn) | i | i
COc1cc(F)ccc1-c1cc(-c2ccc(=O)[nH]c2)c2cncn2c1 | i | ?
CN(C)c1cc(=O)c2ccnc(Nc3cccnc3)c2o1 | i | ?
Cc1oc2ccn(Cc3ccc(F)cc3)c(=O)c2c1C(=O)O | i | i
Cc1cnc(C)c(-c2cc(O)c3c(c2)CN(C(=O)c2ccncn2)CCO3)n1 | i | 25µM
CCOc1ncccc1C(=O)N1CCC(Cc2cccc(C(N)=O)c2)C1 (stereo not drawn) | i | i
COc1ccc(CNC(=O)C2CC(=O)N(c3n[nH]c4cccc(F)c34)C2)cc1 (stereo not drawn) | i | i
CC(C)CN[C@@H]1C[C@H](Cn2cc(C3CC3)nn2)[C@@H](O)[C@H]1O | i | i
Cc1cc(C(=O)C2CC(=O)Nc3c2c(C)nn3-c2ccc(F)cc2F)c(C)s1 (stereo not drawn) | nt | i
Cc1noc2c(-c3ccncc3)cc(-c3cccs3)nc12 | i | 5.6µM
CCN(Cc1cccs1)C(=O)c1ccc(C#N)cc1 | nt | i
CN(Cc1ccsc1)C(=O)CCc1ccccc1 | nt | i
FC(F)(F)c1ccc2nc([C@H]3CCN(Cc4ncc[nH]4)C3)[nH]c2c1 | i | ?
Cc1cc(C)c(Nc2ncnc3c2cnn3C)c(C)c1 | i | ?
CN1CCOc2c(C(=O)NCC[S+](C)(=O)[O-])cc(-c3ccccc3)cc21 | i | 32µM
Cc1ccc(NC(=O)c2csc3c2CCCCC3)cc1C | nt | i
CCn1c(=O)c2ccnn2c2ccc(C(=O)Nc3ccc(C)c(F)c3)cc21 | i | 8.9µM
CC1(C(=O)NCCN2CCOCC2)CCc2cnc(NCc3ccccc3)nc21 (stereo not drawn) | i | ?
CC(=O)Nc1ccc(NC(=O)CCNc2c(-c3ccc(F)cc3)nc3cnccn23)cc1 | i | 28µM
COCc1nc2nccc(-c3cc(OC)c(OC)c(OC)c3)n2n1 | i | i
c1csc(CN2CCn3c(nnc3C3CCCNC3)C2)c1 (stereo not drawn) | i | i
O=C(N[C@@H]1CCC[C@@H]1C(=O)N1CCN(c2cccc(Cl)c2)CC1)c1ccncc1 | i | i
CC(=O)N1CCN(C(=O)C[C@@H]2C[C@@H](C(C)C)[C@H](CC#N)C=C2C)CC1 | i | i
O=C(N1CCN(c2ncccn2)CC1)C1(c2ccc(Cl)cc2)CCOCC1 | i | i
SMILES | IP6K1 inhibitor | KDM5B inhibitor
Cc1ccc(Cl)cc1NC(=O)c1ccc2ccccc2n1 | nt | i
Cc1[nH]c(=O)c(C#N)cc1C(=O)N1CCCC2(CCC(=O)N(C3CC3)C2)C1 (stereo not drawn) | i | 28.2µM
Cc1ccc(-n2nc(C)c([C@@H]3C=C[C@@H](NCc4ccc(N(C)C)cc4)C3)c2C)cc1Cl | i | 40µM
CN1C(=O)c2cccn2CC1C(=O)NCCc1c[nH]c2ccccc12 (stereo not drawn) | i | i
COCC1CN(Cc2ccc(Br)s2)CC12CCNCC2 (stereo not drawn) | i | 10µM
COc1cccc(NC(=O)Nc2nnc(COc3ccc(Cl)c(C)c3)s2)c1 | nt | i
CN(Cc1cccnc1)c1nc2c(c(=O)[nH]1)CCN(CC1CCCCC1)CC2 | i | i
O=C(CCC(F)(F)F)N1CCC(Oc2cnc3c(ccn3-c3cncnc3)c2)CC1 | i | i
O=C(NCCN1CCCC1)c1nnn2cc(-c3ccccc3)[nH]c(=O)c12 | i | 2.5µM
Cc1cc(N2CCCN(Cc3cnn4c(C)cc(C)nc34)CC2)ccn1 | i | i
Cc1cc2c(cc1C(=O)N[C@H](c1ccccn1)C1CC(O)C1)OCCO2 (stereo partly drawn) | i | i
c1cc(-c2cc3c(ccn3Cc3ccncc3)c(N3CCOCC3)n2)c2cc[nH]c2c1 | i | 20µM
O=C(CN(c1ccccc1F)S(=O)(=O)c1ccccc1)NCCN1CCOCC1 | nt | i
O=C(Cc1c[nH]c2ccccc12)NCC(=O)N1CCCCCNC(=O)CC1c1ccccc1 (stereo not drawn) | i | i
O=C(NNc1ccccc1)c1ccncc1 | i | nt
O=C(Cc1ccccc1)Nc1ccc2n(c1=O)C[C@H]1C[C@@H]2CN(S(=O)(=O)c2ccc(Cl)cc2)C1 | i | ?
CC(=O)Nc1ccc(C2(C(=O)N3CCN(c4ccccn4)CC3)CCCCC2)cc1 | i | 28µM
Cc1ccc(C)c(C(=O)N[C@@H]2CN(c3ncccn3)C[C@H]2CN(C)C)c1 | i | 22µM
CNC(=O)[C@@H]1CN(Cc2cccc(OC)c2OC)C[C@H]1CO | i | i
